Laboratory results as given in PubChem BioAssay AID1159580 (chemical genetic matrix, 2015).
The campaign covered roughly 5,500 compounds. About 2,000 (36%) were called active. Another 18% or so got no clear call; they are omitted. No stated cut-off is given here; in the data, active means normalized growth mostly below about 0.91 (no sharp cut-off); inconclusive means no clear call, values can overlap the other calls; inactive means mostly above about 0.92. The list shows a part of the results.

Test: chemical genetic growth profiling, strain panel (AID 1159580);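 further: tested at 20 µM; growth read once vehicle control cultures reached saturation at 30 °C; 1 = growth at the plate median or of vehicle wells; lower values mean less growth of the strain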
Details: S. cerevisiae deletion strains, growth OD

Measured: normalized growth

O=S(=O)(O)O
inactive: locus YAL021C, strain ccr4, active compounds read low 0.973 | locus YAL026C, strain drs2, active compounds read low 0.983 | locus YAL030W, strain snc1, active compounds read low 0.985 | locus YBL061C, strain skt5, active compounds read low 0.975 | locus YBR009C, strain hhf1, active compounds read low 0.991 | locus YBR023C, strain chs3, active compounds read low 0.98 | locus YBR171W, strain sec66, active compounds read low 0.961 | locus YBR231C, strain swc5, active compounds read low 0.976 | locus YBR279W, strain paf1, active compounds read low 0.985 | locus YCL011C, strain gbp2, active compounds read low 0.965 | locus YCL016C, strain dcc1, active compounds read low 0.981 | locus YCL061C, strain MRC1, active compounds read low 0.993 | locus YCL069W, strain vba3, active compounds read low 0.969 | locus YCR088W, strain abp1, active compounds read low 0.956 | locus YDL005C, strain med2, active compounds read low 0.954 | locus YDL040C, strain nat1, active compounds read low 0.988 | locus YDR001C, strain nth1, active compounds read low 0.987 | locus YDR069C, strain doa4, active compounds read low 0.964 | locus YDR137W, strain rgp1, active compounds read low 1.01 | locus YDR159W, strain sac3, active compounds read low 0.985 | locus YDR195W, strain ref2 1 | locus YDR297W, strain sur2, active compounds read low 0.976 | locus YDR334W, strain swr1, active compounds read low 0.976 | locus YDR335W, strain msn5, active compounds read low 0.978 | locus YDR392W, strain spt3, active compounds read low 0.914 | locus YEL003W, strain gim4, active compounds read low 0.988 | locus YEL037C, strain rad23, active compounds read low 0.969 | locus YEL061C, strain CIN8 (second series), active compounds read low 0.971 | locus YER015W, strain faa2, active compounds read low 0.975 | locus YER016W, strain bim1, active compounds read low 0.983 | locus YER111C, strain swi4, active compounds read low 0.967 | locus YER155C, strain BEM2 (second series), active compounds read low 0.976 | locus YFR010W, strain ubp6, active compounds read low 0.973 | locus YGL167C, strain pmr1, active compounds read low 0.973 | locus YGL173C, strain kem1, active compounds read low 0.962 | locus YGL227W, strain vid30, active compounds read low 0.961 | locus YGL240W, strain doc1, active compounds read low 0.982 | locus YGL253W, strain hxk2, active compounds read low 0.969 | locus YHR013C, strain ard1, active compounds read low 0.96 | locus YHR027C, strain rpn1, active compounds read low 0.978 | locus YHR030C, strain SLT2, active compounds read low 1.04 | locus YHR079C, strain IRE1, active compounds read low 1.06 | locus YHR142W, strain chs7, active compounds read low 0.961 | locus YJL092W, strain hpr5, active compounds read low 0.95 | locus YJL095W, strain BCK1 (second series), active compounds read low 0.981 | locus YJL095W, strain BCK1, active compounds read low 1.06 | locus YJL115W, strain asf1, active compounds read low 0.981 | locus YJL129C, strain trk1, active compounds read low 0.961 | locus YJL154C, strain vps35, active compounds read low 0.977 | locus YJL164C, strain tpk1, active compounds read low 0.983 | locus YJL166W, strain qcr8, active compounds read low 0.977 | locus YJL187C, strain SWE1, active compounds read low 0.981 | locus YJR066W, strain TOR1, active compounds read low 0.967 | locus YKL160W, strain elf1, active compounds read low 0.987 | locus YKR026C, strain gcn3, active compounds read low 0.975 | locus YKR091W, strain srl3, active compounds read low 0.977 | locus YLL001W, strain dnm1, active compounds read low 0.992 | locus YLL026W, active compounds read low 0.966 | locus YLL041C, strain sdh2, active compounds read low 0.988 | locus YLR027C, strain aat2, active compounds read low 0.985 | locus YLR113W, strain HOG1, active compounds read low 0.992 | locus YLR221C, strain rsa3, active compounds read low 0.979 | locus YLR258W, strain gsy2, active compounds read low 0.98 | locus YLR262C, strain YPT6 (second series), active compounds read low 1 | locus YLR320W, strain mms22, active compounds read low 0.969 | locus YLR342W, strain FKS1, active compounds read low 0.955 | locus YLR357W, strain rsc2, active compounds read low 0.951 | locus YLR370C, strain arc18, active compounds read low 0.965 | locus YLR384C, strain iki3, active compounds read low 0.977 | locus YML120C, strain ndi1, active compounds read low 0.979 | locus YMR058W, strain fet3, active compounds read low 0.985 | locus YMR125W, strain sto1, active compounds read low 0.944 | locus YMR129W, active compounds read low 0.99 | locus YMR205C, strain PFK2, active compounds read low 0.976 | locus YMR231W, strain pep5, active compounds read low 0.956 | locus YNL071W, strain lat1, active compounds read low 0.959 | locus YNL183C, strain NPR1, active compounds read low 0.986 | locus YNL209W, strain ssb2, active compounds read low 0.975 | locus YNL248C, strain rpa49, active compounds read low 0.978 | locus YNL322C, strain KRE1 (second series), active compounds read low 0.966 | locus YNR049C, strain mso1, active compounds read low 0.983 | locus YOR001W, strain rrp6, active compounds read low 0.964 | locus YOR070C, strain gyp1, active compounds read low 0.974 | locus YOR080W, strain dia2, active compounds read low 0.968 | locus YOR083W, strain WHI5, active compounds read low 0.986 | locus YOR106W, strain vam3, active compounds read low 0.934 | locus YOR231W, strain MKK1, active compounds read low 1.02 | locus YOR265W, strain rbl2, active compounds read low 0.981 | locus YOR270C, strain vph1, active compounds read low 1 | locus YOR290C, strain snf2, active compounds read low 0.982 | locus YPL051W, strain arl3, active compounds read low 0.981 | locus YPL078C, strain atp4, active compounds read low 0.982 | locus YPL106C, strain sse1, active compounds read low 0.946 | locus YPL240C, strain hsp82, active compounds read low 0.957 | locus YPL256C, strain CLN2, active compounds read low 1.06
